Assay outcomes deposited in PubChem by National Center for Advancing Translational Sciences (NCATS).
PI5P4K alpha inh: blocks human PI5P4K alpha kinase activity; max response, %; PI5P4Kalpha enzyme, ADP-Glo luminescence, 60 min; stronger effect = lower value; P48426; AID 652105; actives 1.2% (n = 330,000); active means max response of -50% or lower; inconclusive means between -30% and -50%; inactive means -30% or higher; further: value at the top dose of about 77 µM; on the % scale 0 is the no-effect control and ±100 the full control effect
Target sequence (P48426 whole entry, looked up): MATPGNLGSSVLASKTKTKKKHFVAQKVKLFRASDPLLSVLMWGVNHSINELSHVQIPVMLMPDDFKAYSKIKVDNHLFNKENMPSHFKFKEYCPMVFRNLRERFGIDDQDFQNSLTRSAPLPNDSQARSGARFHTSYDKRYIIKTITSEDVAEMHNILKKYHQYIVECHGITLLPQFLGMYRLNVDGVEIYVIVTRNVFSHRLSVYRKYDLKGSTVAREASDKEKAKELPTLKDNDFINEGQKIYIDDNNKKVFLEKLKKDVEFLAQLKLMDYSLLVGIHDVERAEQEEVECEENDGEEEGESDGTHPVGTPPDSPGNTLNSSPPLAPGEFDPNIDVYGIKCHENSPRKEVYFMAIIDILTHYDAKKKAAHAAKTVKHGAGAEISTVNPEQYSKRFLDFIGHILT
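Compounds were pin-transferred onto PI5P4Kalpha and substrate in HEPES pH 7.4 buffer with EGTA, CHAPS and 5% DMSO. ATP (5 microM final) started the reaction, which ran 60 minutes at room temperature before ADP-Glo detection.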
DRD3 agonist: agonists of human D3 dopamine receptor; P35462; D3R DiscoveRx beta-arrestin cells, luminescence, 90 min; max activation, %; actives 0.58% (n = 410,000); AID 652048; in the data active means max activation above about 30%; further: 0% is about no effect
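Agonist-mode cell screen: cells plated at 1500/well and incubated overnight at 37 °C, then exposed to library compounds for 90 min at 37 °C. Detection reagent was added for 30–60 min at room temperature, and luminescence was read.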
PI4K2A block: blocks human PI4K2A kinase activity. Q9BTU6. purified PI4K2A, ADP-Glo luminescence, 1 h; stronger effect = lower value. activity change, negative = inhibition, % at 76.9 µM. actives 0.13% (n = 420,000). AID 1346378; in the data active means activity change below about -50%; inconclusive means mostly about -30% to -49%;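 further: -100% = wells without enzyme as full effect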
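In this quantitative HTS, ADP production by PI4K2A was quantified luminescently after 1 h at ambient temperature; 100 microM adenosine served as plate-quality control.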
LDHA block: LDHA (human) enzyme inhibition; AID 1347041; P00338; purified LDHA, NADH/diaphorase-resazurin fluorescence; stronger effect = lower value; actives 0.15% (n = 480,000); activity change, % (values are at about 110 or 230 µM); in the data active means activity change below about -30%; inconclusive means mostly about -25% to -30%;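 further: plate controls were DMSO wells for no effect and wells without enzyme for full effect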
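Human LDH5 (2 nM) was incubated with 0.06 mM NADH and 0.2 mM pyruvate for 5 min at room temperature in Tris pH 7.4. Remaining NADH was coupled through diaphorase/resazurin, and resorufin fluorescence was read at 0 and 20 min.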
D3 antag: antagonists of human D3 dopamine receptor | AID 652054 | actives 2.5% (n = 360,000) | D3R cells, DiscoveRx beta-arrestin luminescence, antagonist mode; stronger effect = lower value | P35462 | max response, negative = inhibition, %; in the data active means max response below about -50%; inconclusive means no clear call, values can overlap the other calls; further: on the % scale 0 is the no-effect control and ±100 the full control effect
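Cells plated overnight at 1500 cells/well, then exposed to library compounds with dopamine controls for 90 minutes at 37 degrees C. DiscoveRx reagent added for 30–60 minutes at room temperature; luminescence read, quantitative HTS format.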
Active calls of the source: *; ? = inconclusive; / = no result shown; ! = repeats disagree. Only some compounds are listed: those with a hit (about 3.3% of all), similar ones and a draw of the others.

SMILES	PI5P4K alpha inh	DRD3 agonist	PI4K2A block	LDHA block	D3 antag
C=CCN1CCN(C(=O)c2oc3ccccc3c2C)CC1	0.9	-10.7	-11.1	1.3	-61.4*
O=C(NCCc1cccc2cccnc12)c1ccc2c(c1)CCCC2	/	/	/	-0.4	/
Cc1cc2c(C)nc(N/N=C/c3ccc([N+](=O)[O-])cc3)nc2o1	-5.5	3.3	-1.9	-8.6	-4.8
CCOC(=O)N1CCN(c2nc(C)c3c(n2)CC(c2ccc(F)cc2)CC3=O)CC1 (configuration not stated)	/	/	/	0.3	/
O=C1NC(=S)/C(=C\c2ccc(-c3ccccc3Cl)o2)S1	-68.5*	8.5	-4.7	-7.0	-0.9
Cc1ccccc1-c1nnc(CN2CCC(C)CC2)o1	4.1	-21.5	0.2	-8.1	?
CCn1nc(C)c(Br)c1-c1nc(CS(=O)(=O)c2ccc(F)cc2)no1	3.2	-2.0	-3.9	-5.9	12.9
CC(=O)Nc1ccc(NC(=O)NC(C)c2ccc(Cl)cc2)cc1 (configuration not stated)	/	/	/	2.3	/
COc1cccc(/C=C2\CC3(OC(=O)c4cccc(F)c4)CCCN2C3)c1 (configuration not stated)	/	/	-1.1	/	/
Cc1cc(=O)oc2cc(NC(=S)NNC(=O)c3c(Cl)cnn3C)ccc12	-52.5*	-21.7	-1.4	0.9	-4.1
COc1cccc(CNC(=O)c2cc(C)nc3c2c(C)nn3-c2ccc(C)cc2)c1	/	36.6*	-1.2	-3.9	/
O=c1oc2ccc(Cl)cc2cc1-c1csc(Nc2ccccc2)n1	/	/	/	-3.2	/
CC(C)C(C)NC(=O)c1csc2c1CCCC2 (configuration not stated)	/	/	/	0.8	/
CC1COCCN1C(=O)CCc1nc(Cc2ccccc2)no1 (configuration not stated)	/	/	/	-1.0	/
Cc1ccc(NC(=O)CCc2nc3sc4c(c3c(=O)[nH]2)CCCC4)c(Br)c1	-65.8*	5.0	-25.5	-3.7	14.4
Cc1nnc(SCC(=O)NC(=O)Nc2ccc3c(c2)OCCO3)s1	2.4	-11.4	3.9	-6.5	-69.9*
CC(C)(C)c1ccc(OCCNCc2ccccc2)cc1	1.6	-15.7	-23.9	-15.3	-53.0*
CC1=C(CCN2CCN(C3CCCC3)C(CCO)C2)C(C)(C)CCC1 (configuration not stated)	-0.2	-22.9	-3.5	-5.0	-12.1
CCn1ncc(/C=C2/SC(=S)NC2=O)c1C	-65.9*	8.0	2.4	-11.9	-7.3
Cc1ccc(Nc2nc(CN3CCN(S(=O)(=O)c4ccccc4)CC3)cs2)cc1	/	/	/	6.6	/
O=C(Cn1nnc(-c2ccccc2)n1)N/N=C/c1cccc([N+](=O)[O-])c1O	-22.0	5.2	-11.2	7.2	-9.4
Oc1ccccc1Oc1ccc2nnc(-c3ccccc3)n2n1	/	/	/	21.3	/
CSc1cccc(NC(=O)c2ccccc2C)c1	/	/	/	2.9	/
CN(C)S(=O)(=O)c1cccc(NC(=S)NC(=O)c2ccco2)c1	2.3	1.4	6.8	-3.2	-0.4
Cc1ccc(NC2=NCCC2)cc1Cl	1.1	3.0	-3.9	-0.3	?
SMILES	PI5P4K alpha inh	DRD3 agonist	PI4K2A block	LDHA block	D3 antag
O=C(O)c1ccc2c(=O)n(-c3ccccc3)c(=S)[nH]c2c1	-11.6	-11.4	-4.8	3.1	-18.6
O=C(COC(=O)c1ccccc1Nc1ccccc1)Nc1ccccc1	4.8	0.9	-4.0	-8.5	9.8
COc1ccc(NC(=O)N2CCN(c3nc(-c4cccc(OC)c4)cs3)CC2)cc1	/	50.9*	5.5	-2.9	18.6
CCN(CC)CCCNC(=O)Cn1ncn2cccc2c1=O	-4.1	-8.3	-5.5	-4.7	-73.2*
CCC[N+]1(CC#CC(O)(c2ccccc2)C2CCCCC2)CCCCC1 (configuration not stated)	3.1	-44.6	-2.1	-3.8	-53.7*
CCCCOc1ccc(-c2c(C#N)c(N)[nH]c(=S)c2C#N)cc1	-95.5*	-6.8	-3.6	-13.3	-6.1
N#CCc1ccc(NC(=O)/C=C/c2ccc([N+](=O)[O-])o2)cc1	-59.4*	-11.6	-12.6	1.1	-14.9
CC(=O)Nc1cc[n+](C(C)C(=O)c2ccc(Cl)cc2)cc1 (configuration not stated)	-6.4	-18.7	-3.2	-0.4	-86.7*
O=C(O)CN1C(=O)/C(=C\c2cc(Br)ccc2OCc2ccc(Cl)cc2)SC1=S	?	0.5	-2.4	-40.2*	3.8
CCCCNC(=S)NC1CCCC(C)C1C (configuration not stated)	/	/	/	4.1	/
Cc1ccc(S(=O)(=O)Cc2ccc(C(=O)O)cc2)cc1	/	/	/	-0.1	/
CCCOc1cc(NCc2ccccc2)c2ncn(C(C)C)c2c1	5.0	9.8	-7.2	18.0	6.9
CCOc1cc(C2C(C#N)=C(N)OC3=C2C(=O)CC(C)(C)C3)cc([N+](=O)[O-])c1O (configuration not stated)	3.0	3.9	-11.1	6.0	-12.1
O=C(O)c1ccccc1NS(=O)(=O)c1ccc(N/N=C/c2cccc(O)c2O)c([N+](=O)[O-])c1	?	-26.0	-7.3	22.2	?
COc1ccc(Nc2nc(-c3cc4cc(Br)ccc4oc3=O)cs2)cc1OC	/	/	/	-2.7	/
O=C(Oc1c(Cl)cc(Cl)c2cccnc12)c1cccs1	6.9	-16.4	-18.7	9.8	?
O/N=C/c1cc(Br)ccc1OCc1ccc(F)cc1	-0.9	0.6	0.0	-3.5	10.3
O=C(OCc1ccccc1)N1CCC2CC1c1cc(/C=C/CCCSc3ncccn3)ccc12 (configuration not stated)	-5.4	-10.7	3.1	-34.0*	?
CCN1C(=O)[C@H]2[C@H]3CN=C(SCc4ccc(C)cc4)N3[C@@](Cc3ccccc3)(C(=O)OC)[C@H]2C1=O	3.1	-54.8	-1.8	-0.5	-56.9*
COc1ccccc1/C=C/C=N/NC(=O)c1cc(-c2ccco2)[nH]n1	-72.5*	-2.3	-2.1	6.8	1.0
CN1CCN(C(=O)c2ccc(C3SCC(=O)N3Cc3ccco3)cc2)CC1 (configuration not stated)	-4.8	0.5	-2.3	5.0	-59.0*
CCOc1ccc(-n2c(SCC(=O)Nc3ccc(S(=O)(=O)Nc4cc(C)nc(C)n4)cc3)nnc2-c2ccco2)cc1	/	/	1.0	/	/
COC(=O)c1sc(NC(=O)c2cc3ccccc3o2)c(C#N)c1C	/	/	/	-4.1	/
CCn1cc(C(=O)NCC2CCCO2)c(=O)c2cc(S(=O)(=O)N(C)C3CCCCC3)ccc21 (configuration not stated)	5.2	-0.6	-1.1	6.7	-51.9*
COc1cc2[nH]c(=S)n(NC(=O)c3ccccc3)c(=O)c2cc1OC	/	-29.5	0.8	-2.0	-60.8*
Nc1ncnc2c1ncn2[C@@H]1O[C@H](CCC(=O)NCc2ccccc2)[C@@H](O)[C@H]1O	-0.2	-10.0	-11.3	-3.4	-93.2*
Cc1c(N/N=C(\C#N)C(=O)c2ccccc2)c(=O)n(-c2ccccc2)n1C	3.1	-19.9	2.1	2.8	-67.6*
O=C(CCc1ncc(-c2ccc(Cl)cc2)o1)Nc1ccccc1	/	/	/	-17.4	/
